In the library only some 11% were active in any assay of this set; here they are far more common.
FLuc inh: blocks purified firefly luciferase enzyme activity. P08659. purified P. pyralis luciferase, luminescence, biochemical. Potency, µM (doses to about 115 µM), usual class: inhibitors. actives 2.5% (n = 76,000). AID 1347043; note: nearly all actives have a fitted effect of over 65% in size
Target sequence (P08659 whole entry, looked up): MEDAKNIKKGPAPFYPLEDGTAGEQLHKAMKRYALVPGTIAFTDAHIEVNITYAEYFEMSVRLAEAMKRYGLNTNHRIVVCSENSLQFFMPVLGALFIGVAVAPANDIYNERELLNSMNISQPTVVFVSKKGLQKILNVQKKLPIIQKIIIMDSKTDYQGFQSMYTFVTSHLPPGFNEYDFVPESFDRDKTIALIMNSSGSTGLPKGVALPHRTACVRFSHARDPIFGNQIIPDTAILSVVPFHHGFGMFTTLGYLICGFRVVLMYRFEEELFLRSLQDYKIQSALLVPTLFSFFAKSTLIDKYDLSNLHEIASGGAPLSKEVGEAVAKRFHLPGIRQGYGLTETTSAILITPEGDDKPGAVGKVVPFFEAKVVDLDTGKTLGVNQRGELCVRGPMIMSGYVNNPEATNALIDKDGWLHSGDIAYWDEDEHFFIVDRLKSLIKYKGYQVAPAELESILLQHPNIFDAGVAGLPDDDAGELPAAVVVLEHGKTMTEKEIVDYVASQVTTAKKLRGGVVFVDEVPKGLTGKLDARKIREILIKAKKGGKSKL
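Biochemical qHTS: compound (6-point titration) added to 10uM D-luciferin plus 10uM ATP in Tris acetate pH 7.5 buffer with Mg, Tween-20 and BSA, then purified enzyme at 10nM; light output imaged.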
NIH3T3 tox: kills NIH 3T3 cells. Potency, µM (top dose mostly 96.7 µM), most hits filed as inhibitors. AID 1345082. actives 4.3% (n = 94,000). NIH 3T3 viability, CellTiter-Glo ATP luminescence, 48-72 h; note: nearly all actives have a fitted effect of over 55% in size
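NIH 3T3 cells at 400 cells/well received 23 nL of compound by pintool and were incubated 48 or 72 h at 37 °C. Viability was read as ATP-coupled CellTiter-Glo luminescence.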
HEK293 tox: cytotoxic compounds in HEK 293 cells; actives 6.6% (n = 94,000); Potency, µM (series often up to 115 µM), most hits filed as inhibitors; HEK 293 viability, ATP luminescence (CellTiter-Glo), 48-72 h; note: nearly all actives have a fitted effect of over 60% in size
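qHTS cytotoxicity; HEK 293, 250 cells/well; compound pinned; 48 or 72 hr, 37 degree Celsius, 5% CO2, 95% humidity; CellTiter-Glo, 10 min RT; luminescence (ATP).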
NPR1 antag: human Npr1 receptor antagonism; actives 1.6% (n = 76,000); P16066; HEK293 hNpr1 GloSensor cGMP, ANP-stimulated luminescence; Potency, µM (top dose mostly 46.3 µM), usual class: inhibitors; calls by dose curve; note: nearly all actives have a fitted effect of over 60% in size
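Compound pre-incubated 30 min at room temperature on GloSensor-loaded HEK293 cells stably carrying hNpr1 and the pGS-40F cGMP biosensor. Stimulation uses hNppA at 0.1 nM final; luminescence is taken at baseline and 20 min post-agonist.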
Large screens that a line does not name were inactive; ! = not confirmed by another sample. Unless noted, calls come from the whole dose curve; as a rule, active = well fitted curve in the direction sought with a large enough effect; inconclusive = small, poorly fitted or top-dose-only effect, or another doubt; inactive = no such curve, though single readings can be large; an effect the other way counts as inactive or inconclusive.

Cc1cc(Cl)ccc1-c1ccccc1CN	NIH3T3 tox 22µM, HEK293 tox inconclusive (no result: FLuc inh, NPR1 antag)
COc1ccc(-n2c(=O)c(C(=O)N3CCN(c4ncccn4)CC3)nc3cccnc32)cc1	none (no result: FLuc inh, NPR1 antag)
COc1cc(CNC(=O)[C@@H]2C[C@@H](c3cccc(C(F)(F)F)c3)N(C)C2)cc(OC)c1	NIH3T3 tox inconclusive, HEK293 tox inconclusive
CN1C[C@H](C(=O)NCCOc2ccccc2)C[C@H]1c1cccc(C(F)(F)F)c1	NIH3T3 tox inconclusive, HEK293 tox 100µM
Cc1cc2cc(-c3c(C)noc3C)nc(-c3ccsc3)c2o1	NIH3T3 tox inconclusive, HEK293 tox inconclusive
Cc1ccc(C(=O)CCc2nc(C3CC(=O)N(C4CCCCC4)C3)no2)cc1 (centres undefined)	NIH3T3 tox inconclusive, HEK293 tox 39.8µM
Cc1cnc(C2CCN(S(C)(=O)=O)C2)n1Cc1ccc(F)cc1 (centres undefined)	none (no result: FLuc inh, NPR1 antag)
CC(C)c1ccc(NC(=O)c2ccc3c(c2)N(C)C2CCCN2C3=O)cc1 (centres undefined)	FLuc inh 15.8µM, NIH3T3 tox inconclusive, HEK293 tox 44.7µM
CCCN1CCC(N2CCC(C(=O)Nc3cccc(-c4cccc(F)c4)c3)CC2)CC1	NIH3T3 tox 25µM, HEK293 tox 22µM
COc1ccccc1-c1ccc2ncc(Nc3cccc(N[S+](C)(=O)[O-])c3)n2n1	NIH3T3 tox inconclusive, HEK293 tox 63µM
Cc1ccsc1C(=O)N1CCC2(CC1)CC(N1CCOCC1)CCO2 (centres undefined)	none (no result: FLuc inh, NPR1 antag)
O=C(c1ccccc1Cl)N1CCC(n2cc(-c3nc(-c4ccccc4)no3)nn2)CC1	HEK293 tox inconclusive, NPR1 antag inconclusive
COc1cncc(Nc2cnc3ccc(-c4ccc(OC)c(OC)c4)nn23)c1	NIH3T3 tox 20µM, HEK293 tox 63µM
Cc1ccc(Nc2ccnc(N3CCN(C(=O)C4CC4)CC3)n2)cc1	NIH3T3 tox 31.6µM, HEK293 tox 70.8µM (no result: FLuc inh, NPR1 antag)
COc1ccccc1NC(=O)Cn1c(=O)n(-c2ccc(F)cc2)c(=O)c2c1cc(C)n2C	NIH3T3 tox 31.6µM, HEK293 tox 44.7µM
O=C(c1ccccc1F)N1CCC2(CC1)CC(N1CCCCC1)CCO2 (centres undefined)	none (no result: FLuc inh, NPR1 antag)
COc1ccc(-c2cc(-c3ccc(F)cc3OC)cn3cncc23)cc1	NIH3T3 tox inconclusive, HEK293 tox inconclusive
COc1ccc(-n2nc(C)c([C@@H]3C=C[C@@H](NC(=O)NC4CCCCC4)C3)c2C)cc1	FLuc inh inconclusive, NIH3T3 tox inconclusive, HEK293 tox inconclusive, NPR1 antag 22µM
Clc1ccccc1C1(c2ccnc(NC3CCC3)n2)CCNCC1	NIH3T3 tox 28µM, HEK293 tox 35µM
CN1CCC(NC[C@H]2O[C@H](Cc3cc(-c4ccccc4)on3)CC[C@@H]2O)CC1	NIH3T3 tox inconclusive, HEK293 tox inconclusive
CCN(CC)Cc1ccc2c(c1)CN(C(=O)Nc1ccc(OC)cc1)CCO2	none (no result: FLuc inh, NPR1 antag)
CCCN(C)c1nccnc1OC1CCN(C(=O)c2ccc(OC)cc2)C1 (centres undefined)	FLuc inh 40µM, HEK293 tox 45µM
CN(C)c1cc(=O)c2ccnc(Nc3cccnc3)c2o1	NIH3T3 tox 79.4µM
CNC(=O)COC1CN(C(=O)c2ccc(C)cc2)CCC(=O)N(C)c2ccccc21 (centres undefined)	NIH3T3 tox inconclusive (no result: FLuc inh, NPR1 antag)
CCN1C(=O)CCN(Cc2cn(C)c3ccc(OC)cc23)CC12CCOCC2	NIH3T3 tox 31.6µM, HEK293 tox inconclusive
CCCN1CCN(C(=O)Cn2c(C)ccc(NC(=O)Nc3ccccc3)c2=O)CC1	FLuc inh 35µM
O=C(c1cccs1)N1CCCn2cc(-c3ccccc3F)nc21	FLuc inh 22µM, HEK293 tox inconclusive
c1ccc(Nc2cc3c(cn2)CN(Cc2ccccn2)CCN3)cc1	NIH3T3 tox inconclusive, HEK293 tox inconclusive
CCCn1cc(-c2ccncc2)cc1C(=O)NCc1ccc(OC)cc1	FLuc inh inconclusive, NIH3T3 tox inconclusive, HEK293 tox inconclusive
Cc1nc(C)c(C(=O)N2CC(Oc3ccc(-c4nc(-c5ccccc5)no4)cc3)C2)s1	FLuc inh 13µM, HEK293 tox inconclusive
COc1ccc(OCc2nc(C)c(CCO)c(=O)n2CC(=O)Nc2ccc(C)c(C)c2)cc1	HEK293 tox inconclusive
O=C(c1ccccc1)N1CCCC(c2nc(C3CCOCC3)no2)C1 (centres undefined)	none
O=C(c1ccc(F)cc1)N1CCC(C(=O)N2CCC(c3nc4ccncc4[nH]3)C2)CC1 (centres undefined)	none (no result: FLuc inh, NPR1 antag)
